Hits are enriched below; roughly 1.1% of the tested compounds scored in any of these assays.
BAP1 inh: blocks human BAP1 ubiquitin-AMC hydrolysis; Q92560; recombinant BAP1, Ub-AMC hydrolysis fluorescence kinetic; active compounds read low; calls only at 20 µM; actives 0.48% (n = 72,000);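 active means activity remaining at or below 50% of control, provided the compound also passes the data quality filters; inactive means the rest, including low values that fail the filters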
FXIIa mix inh: factor XIIa (human) inhibition, mixture screen; P00748; purified FXIIa, fluorogenic substrate, pooled mixtures; inhibition, % at 5 µM; actives 0.2% (n = 62,000); AID 684
FXIa inh mix: factor XIa (human) inhibition, mixture screen; purified FXIa, fluorogenic substrate, pooled mixtures; actives 0.19% (n = 62,000); inhibition, % at 5 µM; AID 680; P03951;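 further: each value is inhibition by a whole ten-compound pool holding the compound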
HePTP inh: human HePTP phosphatase inhibition; inhibition, % at 20 µM; recombinant HePTP phosphatase activity, OD absorbance; actives 0.64% (n = 110,000); AID 521; P35236; in the data active means inhibition above about 50%; inconclusive means no clear call, values can overlap the other calls
C1s inh: blocks human complement C1s protease activity. actives 0.16% (n = 62,000). purified C1s, fluorogenic AMC substrate, pooled mixtures. P09871. AID 538. mean inhibition % of two 10-compound mixtures (active compounds read high), % at 5 µM (by protocol);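 active means inhibition above 20% in each of the two 10-compound mixture wells holding the compound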
Cathepsin G inh: blocks human cathepsin G enzyme activity. inhibition, % at 5 µM (by protocol). AID 581. P08311. purified enzyme, AMC-tetrapeptide fluorescence, pooled mixtures. actives 0.2% (n = 62,000);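 active means inhibition above 20% in each of the two mixture wells holding the compound; inactive means inhibition of 20% or less in either well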
Target sequence (P08311 21-244 limits assumed): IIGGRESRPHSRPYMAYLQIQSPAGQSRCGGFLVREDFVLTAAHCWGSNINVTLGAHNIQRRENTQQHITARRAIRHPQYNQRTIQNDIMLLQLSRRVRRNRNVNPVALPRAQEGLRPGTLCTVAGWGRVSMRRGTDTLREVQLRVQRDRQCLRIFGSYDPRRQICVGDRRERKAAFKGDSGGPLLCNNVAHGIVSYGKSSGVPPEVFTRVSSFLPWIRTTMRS
BAP1 inh confirm: confirmation of human BAP1 enzyme inhibitors; shares compounds with BAP1 inh; purified BAP1, Ub-ethyl ester hydrolysis, HPLC; active compounds read low; % of control activity, % at 20 µM; actives 8% (n = 310); AID 753;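 active means percent of control activity at or below 60%; inconclusive means HPLC trace unusable from injection failure or solvent front hiding peaks; inactive means the rest, plus ubiquitin peak ratio over a set limit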
Hits are given with their value; n = inactive; u = inconclusive; x = no result shown; + = active, no number. Unless noted, no stated cut-off is given here; in the data, active means inhibition above about 20% (passing the limit was not always enough); inactive means the rest.

SMILES | BAP1 inh | FXIIa mix inh | FXIa inh mix | HePTP inh | C1s inh | Cathepsin G inh | BAP1 inh confirm
O=[N+]([O-])c1ccc(-c2nnc(-c3ccc(F)cc3)o2)cc1 | x | x | x | n | x | x | x
CCCCC(=O)Nc1ccc(NC(=O)c2cc(OC)c(OC)c(OC)c2)cn1 | n | n | n | n | n | n | x
CCN(CC)c1ccc(NC(=O)CSc2nc(C)cc(=O)[nH]2)cc1 | n | n | n | n | n | n | x
O=C(COc1ccccc1Cl)NNC(=O)c1cccnc1 | x | x | x | n | x | x | x
CCN(CC)c1ccc(-n2c(O)c(C3=c4ccccc4=NC3=O)sc2=S)cc1 | x | x | x | n | x | x | x
COc1ccc(N=C2CCCN2CC(N)=O)cc1 | + | n | n | n | n | n | n
CC1C(C(=O)N(C=O)c2ccccc2F)C2C=CC1C21CC1 (stereo not drawn) | x | x | x | n | x | x | x
CCOc1ccccc1NC(=O)COc1ccc(-c2ccc(C)cc2)cc1 | x | x | x | n | x | x | x
O=S(=O)(c1ccc(NC(=S)Nc2ccc(F)cc2)cc1)N1CCCC1 | x | x | x | n | x | x | x
CC(=O)Oc1ccc(C(=O)Nc2cc(Cl)ccc2C(=O)O)cc1 | x | x | x | n | x | x | x
CCOC(=O)c1ccc(NC(=O)CSc2nc(C)cc(=O)[nH]2)cc1 | + | n | n | n | n | n | u
Cc1cc(C(=O)NCc2cc(C(=O)O)oc2C)c(C)o1 | + | n | n | n | n | n | n
CC(=O)N(C)c1ccc(NC(=O)COc2ccc(Cl)cc2)cc1 | x | x | x | n | x | x | x
Cc1cccc2cc(CN(Cc3cccs3)Cc3nnnn3Cc3ccccc3)c(=O)[nH]c12 | + | n | n | n | n | n | n
CCN(CC)CCCC(C)NC(=O)c1c(NC(=O)c2ccccc2)sc(C)c1C (stereo not drawn) | x | x | x | n | x | x | x
c1ccc2c(-c3nc(C4CCCCC4)no3)cc(-c3ccncc3)nc2c1 | + | n | n | n | n | n | n
COc1nc2c(C)cccc2cc1-c1noc(-c2ccco2)n1 | + | n | n | n | n | n | n
CCc1ccc(-c2ncnn2-c2ccc(Cl)cc2)cc1 | x | x | x | n | x | x | x
CC(C)(C)c1ccc(OCCCCCn2ccnc2)cc1 | x | x | x | n | x | x | x
CCOC(=O)c1oc2ccccc2c1NC(=O)COc1ccc(F)cc1 | + | n | n | n | n | n | n
COc1cccc(Cn2c(C3CC3)nc3ccc(NC(=O)c4ccco4)cc3c2=O)c1 | + | n | n | n | n | n | n
CCOC(=O)c1ccc(OCC(=O)c2ccc(O)cc2O)cc1 | + | n | n | n | n | n | n
CCCC(c1nnnn1CC(=O)OCC)N(Cc1cc2c(C)cc(C)cc2[nH]c1=O)C1CCCC1 (stereo not drawn) | + | n | n | n | n | n | n
COc1ccc(C(=O)Nc2cc(OC)cc(OC)c2)cc1 | x | n | n | n | n | n | x
O=C(/C=C1/NC(=S)N(c2ccccc2)C1=O)c1ccc(Cl)cc1 | x | x | x | n | x | x | x
SMILES | BAP1 inh | FXIIa mix inh | FXIa inh mix | HePTP inh | C1s inh | Cathepsin G inh | BAP1 inh confirm
CCC(=O)c1ccc(OCC(O)CN2CCN(S(=O)(=O)N3CCCCC3)CC2)cc1 (stereo not drawn) | + | n | n | n | n | n | n
CCC(C(=O)Nc1cc([N+](=O)[O-])ccc1OC)c1ccccc1 (stereo not drawn) | x | x | x | n | x | x | x
O=C(CCCOc1ccccc1)Nc1ccccc1F | x | x | x | n | x | x | x
COc1ccccc1OCC(=O)Nc1oc(-c2ccccc2)c(-c2ccccc2)c1C#N | x | n | n | n | n | n | x
COc1ccc(-c2csc(NC(=O)CCc3ccccc3)c2C(=O)O)cc1 | x | x | x | n | x | x | x
O=[N+]([O-])c1cccc2c1NC(c1ccccc1F)C1CC=CC21 (stereo not drawn) | x | x | x | n | x | x | x
CCc1ccc2[nH]c(=O)c(CN(Cc3ccccc3)Cc3nnnn3Cc3ccco3)cc2c1 | + | n | n | n | n | n | n
O=[N+]([O-])c1ccc(Cl)cc1NCc1ccccc1 | x | x | x | n | x | x | x
Cc1ccc2[nH]c(=O)c(CN(Cc3ccc4c(c3)OCO4)Cc3nnnn3Cc3ccco3)cc2c1 | + | n | n | n | n | n | n
NC(=O)c1ccccc1N/C=C/C(=O)c1ccco1 | + | n | n | n | n | n | n
COC(=O)C1=C(C)NC(=O)NC1c1cc(Cl)ccc1OC (stereo not drawn) | + | n | n | n | n | n | n
c1ccc(-c2ccccc2-c2nc(-c3ccncc3)no2)cc1 | n | n | n | n | n | n | x
CC1(C)CC(=O)C2=C(C1)Nc1ccccc1N(C(=O)c1ccccc1)C2c1cccc([N+](=O)[O-])c1 (stereo not drawn) | x | x | x | n | x | x | x
O=[N+]([O-])c1ccc(C2Nc3c(cccc3[N+](=O)[O-])C3C=CCC32)cc1 (stereo not drawn) | x | x | x | n | x | x | x
COc1ccccc1CNC(=O)c1ccc(OC)c([N+](=O)[O-])c1 | x | x | x | n | x | x | x
N#Cc1c(NC(=O)COC(=O)C2CC3C=CC2C3)oc(-c2ccccc2)c1-c1ccccc1 (stereo not drawn) | + | n | n | n | n | n | 41.9
CCOc1ccc(-c2nc(-c3ccccc3C)no2)cc1 | + | n | n | n | n | n | n
O=c1[nH]c2ccc(Cl)cc2c(-c2ccccc2)c1N1CCN(c2ccccn2)CC1 | + | n | n | n | n | n | n
CCCn1c(SCC(=O)Nc2sc(C)c(C)c2C(=O)OCC)nc2c1c(=O)n(C)c(=O)n2C | + | n | n | n | n | n | n

Source: PubChem (several laboratories)
